{"source": "PubChem BioAssay", "note": "The source made the active and inactive calls. How the calls were made is not given here."}
{"target": "Pantothenate synthetase (Mycobacterium tuberculosis (strain ATCC 25618 / H37Rv)) (UniProt P9WIL5)", "sequence (P9WIL5 whole entry, looked up)": "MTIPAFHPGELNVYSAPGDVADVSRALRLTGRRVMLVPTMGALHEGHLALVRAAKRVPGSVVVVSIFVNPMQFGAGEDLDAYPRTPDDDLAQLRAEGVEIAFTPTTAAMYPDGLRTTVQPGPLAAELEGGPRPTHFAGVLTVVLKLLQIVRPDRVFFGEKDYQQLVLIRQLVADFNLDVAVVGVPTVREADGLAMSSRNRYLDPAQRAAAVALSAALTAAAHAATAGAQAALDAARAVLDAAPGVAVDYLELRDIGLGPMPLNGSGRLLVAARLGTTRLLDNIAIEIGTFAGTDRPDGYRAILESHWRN", "test": "Recombinant Mtb pantothenate synthetase (PanC) inhibitors, coupled enzyme, confirmatory (AID 375);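 further: 0% = full reaction with vehicle and 100% = no enzyme background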", "conditions": "coupled enzyme assay; at 10 µM, stronger effect = higher value"}
{"smiles": "COc1cc(C2N=C(c3ccccc3)NO2)cc(Br)c1O", "note": "(stereo not given)", "inhibition": "4% (inactive)"}
{"smiles": "O=C1N=C(N2CCOCC2)CS1", "inhibition": "0% (inactive)"}
{"smiles": "c1coc(Cn2nnnc2CN2CCN(C3CCCC3)CC2)c1", "inhibition": "0% (inactive)"}
{"smiles": "CSc1nc(N2CCOCC2)c2c(c1C#N)CCCCC2", "inhibition": "0% (inactive)"}
{"smiles": "O=C(OCc1cccs1)c1ccccc1NS(=O)(=O)c1ccc2c(c1)OCCO2", "inhibition": "0% (inactive)"}
{"smiles": "CCN(CC)c1ccc2c(c1)C(=O)N(C)C2=O", "inhibition": "7% (inactive)"}
{"smiles": "O=C(NCCN1C(=O)C2C3C=CC(C3)C2C1=O)Nc1ccccn1", "note": "(stereo not given)", "inhibition": "0% (inactive)"}
{"smiles": "Cc1ccc(-c2nn(C)c(=O)c3ccccc23)cc1S(=O)(=O)N1CCOCC1", "inhibition": "9% (inactive)"}
{"smiles": "CCn1cc(C(=O)N2CCCC2)c(=O)c2cc(S(=O)(=O)N3CCOCC3)ccc21", "inhibition": "0% (inactive)"}
{"smiles": "CCOC(=O)CN(C(=O)CSc1nnc(-c2ccncc2)n1CCCN(C)C)c1ccccc1", "inhibition": "11% (inactive)"}
{"smiles": "Cc1oc(-c2ccccc2F)nc1CS(=O)(=O)CC(=O)NCc1ccco1", "inhibition": "0% (inactive)"}
{"smiles": "Cc1cccc(Nc2nc3c(c(=O)n(C)c(=O)n3C)n2Cc2ccccc2)c1", "inhibition": "5% (inactive)"}
{"smiles": "COc1cccc(NC(=O)c2nnn(Cc3ccc(Br)cc3F)c2N)c1", "inhibition": "7% (inactive)"}
{"smiles": "O=C(Cn1cnc2c(nnn2-c2ccc(F)cc2)c1=O)N1CCCc2ccccc21", "inhibition": "0% (inactive)"}
{"smiles": "Cc1c(C(=O)OCCOC(C)C)[nH]c2c1C(=O)CC(c1ccco1)C2", "note": "(stereo not given)", "inhibition": "0% (inactive)"}
{"smiles": "CCC(C)NC(=O)CS(=O)(=O)Cc1nc(-c2cccc(OC)c2)oc1C", "note": "(stereo not given)", "inhibition": "0% (inactive)"}
{"smiles": "CC1CCCC(N2CCN(C(=O)c3ccc(F)cc3)CC2)C1", "note": "(stereo not given)", "inhibition": "0% (inactive)"}
{"smiles": "CCOc1ccc(C2CC(c3cccc(OC)c3)Nc3nc(N)nn32)cc1", "note": "(stereo not given)", "inhibition": "0% (inactive)"}
{"smiles": "CC(C)CNC(=O)c1ccccc1NC(=O)CN(c1ccc2c(c1)OCCO2)S(C)(=O)=O", "inhibition": "0% (inactive)"}
{"smiles": "CCn1c(C(=O)N2CCC(C(=O)NCc3ccc4c(c3)OCO4)CC2)cc2sccc21", "inhibition": "0% (inactive)"}
{"smiles": "Cc1ccccc1OCC(O)CN", "note": "(stereo not given)", "inhibition": "0% (inactive)"}
{"smiles": "COc1cccc(C2CC(c3ccc(C)cc3)Nc3nc(N)nn32)c1", "note": "(stereo not given)", "inhibition": "0% (inactive)"}
{"smiles": "CCn1ncc(C2=NOC(C(=O)NCc3ccc(Cl)cc3)C2)c1C", "note": "(stereo not given)", "inhibition": "0% (inactive)"}
{"smiles": "O=C(O)CC1NC(=O)N(c2ccccc2)C1=O", "note": "(stereo not given)", "inhibition": "0% (inactive)"}
{"smiles": "Cc1csc(OCc2ccc(C#N)cc2)n1", "inhibition": "0% (inactive)"}
{"smiles": "Cc1ccc(/C(O)=C2/C(=O)C(=O)N(Cc3ccco3)C2c2cccs2)cc1", "note": "(stereo not given)", "inhibition": "0% (inactive)"}
{"smiles": "COc1ccc(OC)c(C2C3=C(CCCC3=O)Nc3c2c(=O)n(C)c(=O)n3C)c1", "note": "(stereo not given)", "inhibition": "0% (inactive)"}
{"smiles": "CCC(c1nnnn1CCOC)N(Cc1ccc(C)cc1)Cc1cc2cc(OC)ccc2[nH]c1=O", "note": "(stereo not given)", "inhibition": "0% (inactive)"}
{"smiles": "COc1ccc(NC(=O)Nc2cc(C)ccc2OC)cc1", "inhibition": "0% (inactive)"}
{"smiles": "Cc1ccc(C)c(NS(=O)(=O)c2ccc(NC(=O)c3ccco3)cc2)c1", "inhibition": "0% (inactive)"}
{"smiles": "COCCN(CC(=O)NC1CCCCC1)C(=O)CSc1nc2ccccc2o1", "inhibition": "0% (inactive)"}
{"smiles": "COCCCNC(=O)CCCn1c(=O)c2ccccc2n(CC(=O)Nc2c(C)cccc2C)c1=O", "inhibition": "0% (inactive)"}
{"smiles": "O=C(CCCn1c(=O)[nH]c2ccsc2c1=O)N1CCN(c2ccccn2)CC1", "inhibition": "3% (inactive)"}
{"smiles": "COCCNC(=O)c1c(N)n(/N=C/c2cccs2)c2nc3ccccc3nc12", "inhibition": "0% (inactive)"}
{"smiles": "CCOCCCNC(=O)CN1CCN(Cc2ccccc2C)C1=O", "inhibition": "5% (inactive)"}
{"smiles": "Cc1ccc(C)c(N2CCN(C(=O)C3CCN(S(=O)(=O)c4c(C)noc4C)CC3)CC2)c1", "inhibition": "4% (inactive)"}
{"smiles": "COc1ccc(CCNC(=O)c2cnn3ccccc23)c(OC)c1OC", "inhibition": "4% (inactive)"}
{"smiles": "O=C(CCn1c(=S)[nH]c2cc3c(cc2c1=O)OCO3)N1CCN(C2CCCCC2)CC1", "inhibition": "0% (inactive)"}
{"smiles": "CC(=O)N1CCN(S(=O)(=O)c2ccc(S(=O)(=O)NC3CC3)cc2)CC1", "inhibition": "3% (inactive)"}
{"smiles": "CCOC(=O)c1cc2oc(C)cc2n1CC(=O)OC1CCCCC1", "inhibition": "1% (inactive)"}
